Experimental data from PubChem BioAssay (NCATS).
Results filed as inconclusive are left out. The source made the active and inactive calls. Calls come from the whole dose curve; as a rule, active = well fitted activation curve with a large enough effect; inconclusive = small, poorly fitted or top-dose-only effect; inactive = no such curve, though single readings can be large or run the other way.

Each compound was assayed against Cellular tumor antigen p53 (Homo sapiens) (UniProt P04637) (assay: Primary qHTS for small molecule compounds that upregulate eGFP-tagged delta133p53alpha (in N-terminal) cells. (AID 2060322; note: nearly all actives have a fitted effect of over 75% in size;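 for activation: cells pre-induced with doxycycline then dosed without doxycycline; series mostly up to about 56 µM; 0% = DMSO vehicle and 100% = reference activator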)). Conditions: NCI-H358 eGFP-delta133p53alpha fluorescence, 24 h; activation: active compounds read high.
Cellular tumor antigen p53 (Homo sapiens), sequence (P04637 whole entry, looked up): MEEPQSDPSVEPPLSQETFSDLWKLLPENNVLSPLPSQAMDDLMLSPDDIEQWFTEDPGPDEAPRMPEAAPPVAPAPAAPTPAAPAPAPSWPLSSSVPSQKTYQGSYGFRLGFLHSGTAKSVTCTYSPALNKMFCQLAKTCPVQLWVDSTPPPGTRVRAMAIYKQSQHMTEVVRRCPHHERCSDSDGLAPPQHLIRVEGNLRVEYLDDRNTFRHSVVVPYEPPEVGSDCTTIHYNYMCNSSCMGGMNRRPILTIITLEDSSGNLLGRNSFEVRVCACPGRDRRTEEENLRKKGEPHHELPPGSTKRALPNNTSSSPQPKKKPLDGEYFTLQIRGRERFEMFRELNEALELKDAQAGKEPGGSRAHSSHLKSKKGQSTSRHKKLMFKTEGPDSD
Outline: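 NCI-H358 cells pre-induced 24 h with 10 ng/ml doxycycline for eGFP-delta133p53alpha, plated dox-free and exposed 24 h at 37C to titrated compounds. Fixed, Hoechst-stained; gated GFP peak intensity by laser scanning cytometry, normalized to DMSO (0%) and 57.5 uM 5-azacytidine (100%).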
Potency is the fitted concentration of half-maximal effect.

Q: Which Potency does the source give for O=C1Nc2ccc(I)cc2C1=Cc1cc(Br)c(O)c(Br)c1 here?
A: 24.3 µM (active)

Q: Which activation does the source give for CCCN(CCC)S(=O)(=O)c1ccc(C(=O)O)cc1 here?
A: 8.47% (inactive)

Q: For CC(=O)N1CCN(c2ccc(OCc3nn(C)c(C)c3-c3cccc4c(CCCOc5cccc6ccccc56)c(C(=O)O)n(Cc5cccnc5)c34)cc2)CC1, which activation is on record?
A: 22.3% (inactive)

Q: How did the activation turn out when Oc1cccc(-c2c3nc(c(-c4cccc(O)c4)c4ccc([nH]4)c(-c4cccc(O)c4)c4nc(c(-c5cccc(O)c5)c5ccc2[nH]5)CC4)C=C3)c1 was run?
A: 25.9% (inactive)

Q: CO[C@H]1O[C@@H]2O[C@@]3(C)CC[C@@H]4[C@@H](C)CC[C@@H]([C@H]1C)[C@@]24OO3 was tested. Which activation did it give?
A: 20% (inactive)

Q: For CCC(C(=O)OCCN1CCOC(c2ccccc2)C1C)c1ccccc1 (stereo not given), which activation is on record?
A: -7.53% (inactive)

Q: How did the activation turn out when CC[N+](CC)(CC(=O)Nc1c(C)cccc1C)Cc1ccccc1 was run?
A: -10.9% (inactive)

Q: With CCC(=O)O[C@]1(C(=O)CO)CC[C@H]2[C@@H]3CCC4=CC(=O)CC[C@]4(C)[C@@H]3CC[C@@]21C as the compound, how does the activation read?
A: 38% (inactive)

Q: How did the activation turn out when O=C(O)Cc1ccc(CCNS(=O)(=O)c2ccc(Cl)cc2)cc1 was run?
A: -1.67% (inactive)

Q: How did the activation turn out when Nc1ccc(S(=O)(=O)NC(=O)c2ccccc2)cc1 was run?
A: 5.08% (inactive)

Q: CC(C)NCC(O)c1ccc2ccccc2c1 (stereo not given) was tested. Which activation did it give?
A: -2.82% (inactive)

Q: How did the activation turn out when Cn1c(=O)c2[nH]c(Br)nc2n(C)c1=O was run?
A: -3.95% (inactive)

Q: CC(Cc1cccc(C(F)(F)F)c1)NCCOC(=O)c1ccccc1 (stereo not given) was tested. Which activation did it give?
A: 17.6% (inactive)

Q: Which activation does the source give for CC(C)(C)CC(=O)OCC(=O)[C@@]1(O)CC[C@H]2[C@@H]3CCC4=CC(=O)C=C[C@]4(C)[C@H]3[C@@H](O)C[C@@]21C here?
A: -9.21% (inactive)

Q: For CCN(C(=O)CO)[C@H]1CN(C(=Nc2cccc(OC(F)F)c2)NC#N)N=C1c1ccc(Cl)c(Cl)c1, which activation is on record?
A: 19% (inactive)

Q: How did the activation turn out when COC(=O)c1ccccc1C(=O)c1ccc(OCCN2CCCCC2)cc1 was run?
A: -14.1% (inactive)

Q: With CN(C)CCC[C@@]1(c2ccc(F)cc2)OCc2cc(C#N)ccc21 as the compound, how does the activation read?
A: 15.3% (inactive)

Q: Which activation does the source give for CO[C@H]1C[C@@H]2CC[C@@H](C)[C@@](O)(O2)C(=O)C(=O)N2CCCC[C@@H]2C(=O)O[C@H]([C@H](C)C[C@@H]2CC[C@H](OP(C)(C)=O)[C@H](OC)C2)CC(=O)[C@H](C)C=C(C)[C@@H](O)[C@@H](OC)C(=O)[C@H](C)C[C@H](C)C=CC=CC=C1C here?
A: 24.8% (inactive)

Q: For CN1CC[C@H](c2c(O)cc(O)c3c(=O)cc(-c4ccccc4Cl)oc23)[C@H](O)C1, which Potency is on record?
A: 0.11 µM (active)

Q: With CCC=CC[C@H]1C(=O)CC[C@@H]1CC(=O)OC as the compound, how does the activation read?
A: 10.3% (inactive)

Q: For O=C1O[C@H]([C@@H](O)CO)C(O)=C1O, which activation is on record?
A: -9.6% (inactive)

Q: COCC(=O)Nc1c(I)c(C(=O)NCC(O)CO)c(I)c(C(=O)N(C)CC(O)CO)c1I (stereo not given) was tested. Which activation did it give?
A: -4.18% (inactive)

Q: How did the activation turn out when OCc1ccccc1O was run?
A: -1.69% (inactive)

Q: NC(=O)n1c(O)c(C(=O)c2cccs2)c2cc(Cl)ccc21 was tested. Which activation did it give?
A: -6.21% (inactive)

Q: With COc1ccc(-c2coc3cc(O)ccc3c2=O)cc1 as the compound, how does the activation read?
A: -10.4% (inactive)
